In the library only some 20% were active in any assay of this set; here they are far more common.
Pf growth 96h: P. falciparum growth inhibition at 96 hour, primary screen for plastid delayed-death inhibitors; P. falciparum luciferase reporter growth, 96 h; Potency, µM (titrated, usually from 28.7 µM), inactives show at the highest dose activity change, negative = inhibition, usual class: inhibitors; hit rate 6.9% among 320,000; AID 504834; also: potency is read from the fitted curve at half-maximal effect; % is scaled to controls: 0 for no effect and ±100 for the full control effect
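Readout is luminescence from an integrated firefly luciferase in P. falciparum. Red cells, 2% hematocrit and 0.05% parasitemia final, were cultured with compound through two parasite generations (96 hours) at 37 C, 5% CO2.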
CHX counter: counter-screen hit for Shiga toxin inhibitors, cycloheximide; cell reporter, cycloheximide protein synthesis inhibition counterscreen; max response, %; hit rate 12% among 300,000; in the data active = max response mostly above about 13%, no sharp cut-off; inactive = mostly below about 14%; also: read at 38.3 µM for the half of the compounds with a filed dose; 0% is about no effect
HCMV antiviral: human cytomegalovirus inhibition; activity change, negative = inhibition, % at 57.5 µM; AID 1259415; hit rate 4.5% among 410,000; HFF cells, HCMV-luciferase reporter, 72 h; hits give low values; in the data active = activity change below about -60%; inconclusive = no clear call, values can overlap the other calls; inactive = above about -39%; also: % is scaled to controls: 0 for no effect and ±100 for the full control effect
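HFF cells seeded 16 h at 37C, treated with compounds, infected with luciferase-reporter HCMV at MOI 1 PFU/cell; luciferase read at 72 h post infection, normalized to buffer-only and Salinomycin controls.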
Shiga toxin inh: blocks Shiga toxin action in Vero cells; AID 2315; hit rate 9.2% among 290,000; Vero cells, Shiga toxin protein synthesis inhibition reporter; inhibition, % at 38.7 µM; in the data active = inhibition mostly above about 28%, no sharp cut-off; inactive = mostly below about 43%; also: 0% is about no effect
Pf growth 48h: P. falciparum growth inhibition at 48 hours (one generation). P. falciparum luciferase growth in erythrocytes, 48 h. Potency, µM (doses to about 28.7 µM), for inactives: at the highest dose activity change, negative = inhibition, hits mostly inhibitors. hit rate 5.9% among 310,000; also: potency is read from the fitted curve at half-maximal effect; % is scaled to controls: 0 for no effect and ±100 for the full control effect
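Here the parasites carry a stable luciferase gene and grow inside erythrocytes in Albumax-based RPMI medium with compound for one erythrocytic cycle. Activity is scored as loss of luminescent signal.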
The depositor's hits bear a star; ? = inconclusive; / = no result given; [ ] = remark or other dose. Unless noted, calls follow the shape of the dose curve; as a rule, active = well fitted inhibition curve with a large enough effect; inconclusive = small, poorly fitted or top-dose-only effect, or another doubt; inactive = no such curve, though single readings can be large or run the other way.

SMILES	Pf growth 96h	CHX counter	HCMV antiviral	Shiga toxin inh	Pf growth 48h
Cc1cccc(Nc2nc(NCC3CCCO3)nc(N)c2[N+](=O)[O-])c1 (stereo not drawn)	?	-5	8	-7	1%
O=C(O)c1ccc(-n2cccc2/C=C2/SC(=O)N(CC(=O)N3CCCC3)C2=O)cc1	49%	-3	13	10	11%
COc1ccccc1N(CC(=O)N1CCOCC1)S(C)(=O)=O	?	-4	15	-8	11%
CNc1ccc(N=Nc2cccc3ncccc23)cc1	/	/	10	/	/
Cc1nc(NC(=O)C2CC2)sc1C(=O)Nc1ccccc1Cl	-13%	33*	-104*	19	83%
C=CCc1c(C)nc2c(C)cccc2c1SC(=N)N	15µM*	1	-32	-9	?
CC(C)CNC(=S)NNC(=O)c1csc2c1CCC(C)C2 (stereo not drawn)	6.6µM*	3	?	-5	/
OC(c1cccc(Cl)c1)c1nc(-c2cc3ccccc3o2)cs1 (stereo not drawn)	/	/	-22	/	/
CN1c2ccc(Cl)cc2C(=O)NC1C1CC=CCC1 (stereo not drawn)	12µM*	6	1	-3	-25%
O=C1C=CC2(C=C1)O[C@H](Cc1ccccc1)[C@@H](Cc1ccccc1)O2	/	/	-99*	/	/
c1ccc(CSc2ncn[nH]2)nc1	5.2µM*	-1	-26	7	6%
CCOc1ccc(CC(=O)NCc2cn3c(C)csc3n2)cc1	-1%	-2	-8	-7	-2%
CNCc1ccc(OCc2ccccc2)c(OC)c1	7%	28*	19	27	14%
CCNC(=S)NNC(=O)c1c(Cl)c(C)nn1C	6%	-2	-21	-2	-3%
O=C(NCCc1ccc(Cl)cc1)c1ccc(OCC2CCCO2)cc1 (stereo not drawn)	-5%	33*	12	92*	31%
Cc1ccc(S(=O)(=O)N2CCN(C(=O)CC(C)n3nc(C)c(Cl)c3C)CC2)cc1C (stereo not drawn)	12µM*	-1	-10	-11	?
O=C1CC[C@@H](C(=O)N[C@@H](Cc2cnc[nH]2)C(=O)N[C@@H](Cc2c[nH]c3ccccc23)C(=O)N[C@@H](CO)C(=O)N[C@@H](Cc2ccc(O)cc2)C(=O)O)N1	/	20	/	-2	/
COc1ccc(C(CCN2CCOCC2)c2c(OC)cc(OC)c3c(-c4ccccc4)cc(=O)oc23)cc1 (stereo not drawn)	/	1	-27	-5	/
CN(c1nc(-c2ccccc2)cs1)C1CCS(=O)(=O)C1 (stereo not drawn)	-5%	20*	58	61*	35%
CCN(CC)C(=O)Cn1nnc2sc(-c3ccccc3)cc2c1=O	/	/	2	/	/
COc1ccc(-c2coc3cc(O)ccc3c2=O)cc1O	-6%	41*	74	38*	382%
COc1ccc(OCCCC(=O)OCC(=O)N2CCN(S(=O)(=O)c3ccc(C)cc3C)CC2)cc1	/	/	-17	/	/
N#Cc1ccc(Oc2cccc3cccnc23)c([N+](=O)[O-])c1	5%	-1	?	25	12%
CCc1ccccc1NC(=S)N=Nc1c(O)n(C)c2ccc(S(=O)(=O)N3CCOCC3)cc12	1.9µM*	-5	-34	-8	3.3µM*
COc1ccc(C(=O)CSc2nnc(C3CCCCC3)n2N)c(OC)c1	9.3µM*	2	5	-2	0%
SMILES	Pf growth 96h	CHX counter	HCMV antiviral	Shiga toxin inh	Pf growth 48h
Cc1cc(N2CC(C)OC(C)C2)nc2ccccc12 (stereo not drawn)	9%	-4	-80*	15	93%
CC(C)(C)c1ccc(/C=N/Nc2nncn2N)cc1	91%	17*	-11	13	30%
CN(C)c1ccc(NC(=O)Nc2csc3ccccc23)cc1	5.2µM*	44*	-36	76*	?
O=C(Nc1ccccc1)O[C@@H]1C[C@H]2CCCC(=O)N3CC[C@@H](C1)[C@@H]23	/	/	3	/	/
Fc1cc(Cl)cc2ccc(-c3ccccc3)nc12	/	/	18	/	/
CN1C(=CC=C2C=C(I)C(=O)C(I)=C2)C(C)(C)c2ccccc21	2.1µM*	-3	-77*	12	3.3µM*
COc1ccccc1CNCC(=O)Nc1ccccc1-n1cccc1	221%	-1	24	-4	-47%
Cc1ccccc1NC(=O)c1nc2nccc(C)n2n1	79%	38*	/	72*	312%
CN(Cc1c(C(=O)N/N=C/c2ccccc2O)nnn1-c1nonc1N)C1CCCCC1	/	/	-98*	/	/
CCc1ccccc1NC(=O)CN(c1ccccc1)S(=O)(=O)c1ccsc1C(=O)OC	/	/	11	/	/
COc1ccccc1C(=O)OCc1ccc2sc(C)nc2c1	4%	28*	-5	78*	27%[5.75 µM]
CCOC(=O)CNC(=O)N1CCCC(Cc2ccccc2)(C(=O)OCC)C1 (stereo not drawn)	/	/	-2	/	/
COc1cccc(NC(=O)Cc2nc(-c3ccccc3)sc2-c2ccc(C)cc2)c1	10µM*	28*	-18	51*	?
CCOC(=O)c1ccc(NC(=O)CSc2nc(-c3ccc(OC)cc3)cc(C(F)(F)F)c2C#N)cc1	/	/	39	/	/
O=C(Nc1cccc2ccccc12)c1ccccc1Cl	-3%	6	-18	5	17%
CC1=C(C(N)=O)C(c2cccc(F)c2)n2nc(SCc3ccccc3)nc2N1 (stereo not drawn)	/	/	-1	/	/
CN(C)c1ccc(-c2nnn(CC(=O)NCc3ccc4c(c3)OCO4)n2)cc1	?	28*	25	59	38%
COc1ccc(C(=O)OCC[N+]2(C)CCCCC2)cc1	7%	44*	35	107*	20%
Cc1cccc(NC(=O)/C=C/c2cccs2)n1	88%	33*	93	40*	39%
Nc1ccccc1C#Cc1ccc2[nH]ccc2c1	/	/	62	/	/
COC(=O)C(Cc1ccc(OC(=O)c2ccccc2Cl)cc1)N1Cc2ccccc2C1=O (stereo not drawn)	48%	22*	159	38	87%
O=C(COc1ccccc1F)N1c2ccccc2CCc2ccccc21	?	-3	-32	-10	-22%
Cc1ccc(-c2cc3nc4c(c(=O)n3[nH]2)CCCC4)cc1	/	/	72	/	/
CN1C(=O)C2(OCC(CO)([N+](=O)[O-])CO2)c2ccccc21 (stereo not drawn)	13%	14*	108	51*	28%
CN(CCO)c1ccc2c(c1)OC[C@H](Cc1ccccc1)NS2(=O)=O	/	/	-2	/	/
SMILES	Pf growth 96h	CHX counter	HCMV antiviral	Shiga toxin inh	Pf growth 48h
Cc1ccc(S(=O)(=O)NC(=O)Nc2c(C)cccc2C)cc1	-12%	-1	-14	-17	1%
Cc1ccc(NC(=O)N2CCC(C(N)=O)CC2)cc1	27%	-2	11	27	-1%
Cc1ccc(-c2nc(C3CCN(S(C)(=O)=O)CC3)no2)cc1	13%	28*	3	38	134%
O=C1N(Cc2ccc(F)cc2)CCN1c1ccc(F)cc1	124%	29*	2	58*	86%
CC(C)CCNC(=O)CN1C(=O)c2cccnc2Sc2ccccc21	/	/	27	/	/
O=C(N/N=C/c1ccc2c(c1)OCO2)c1ccc(NC(=O)c2ccc(F)cc2)cc1	-14%	10	-86*	55	2.3µM*
COc1ccc(-c2cc(C(=O)N3CCCC3)no2)cc1OC	-4%	20*	-22	86*	70%
CC1CCC(NC(=O)C(C)N2C(=O)C3CCCCC3C2=O)CC1 (stereo not drawn)	20%	/	1	/	57%
COC(=O)C(Cc1ccccc1)NC(=O)COc1ccc(C(C)(C)C)cc1 (stereo not drawn)	25%	-3	30	-10	/
CCc1ccc(NC(=O)Cn2nnc(C(=O)NCc3ccc(C)cc3)c2N)cc1	/	/	40	/	/

Screening results from PubChem.
